# Screens deposited in PubChem BioAssay by National Center for Advancing Translational Sciences (NCATS).
# Most compounds without a hit are left out; they make up all but 1.8% or so of the library.
# Six1-Eya2 inh = Six1/Eya2 interaction inhibition | Q15475+O00167 | 360,000 tested, 0.56% active | activity change, % (no concentration beside the values) | AlphaScreen GST-Six1/His-Eya2 binding, biochemical; hits give low values
#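 Compounds are tested against tagged Six1 and Eya2 proteins bridged by glutathione donor and nickel acceptor beads; after a one-hour incubation at 37 °C without light, AlphaScreen emission is recorded.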
# PI4K2A inh = blocks human PI4K2A kinase activity; activity change, negative = inhibition, % at 76.9 µM; AID 1346378; Q9BTU6; purified PI4K2A, ADP-Glo luminescence, 1 h; hits give low values; 420,000 tested, 0.13% active; in the data active = activity change below about -50%; inconclusive = mostly about -30% to -49%;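 also: -100% = wells without enzyme as full effect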
#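 Compounds are screened against recombinant PI4K2A using PI as substrate and ATP, the latter dispensed at 300 microM. Reactions run one hour at ambient temperature before ADP-Glo detection; full inhibition defined by wells lacking enzyme.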
# PI5P4Ka inh = blocks human PI5P4K alpha kinase activity | 330,000 tested, 1.2% active | max response, % | PI5P4Kalpha enzyme, ADP-Glo luminescence, 60 min; hits give low values; active = max response of -50% or lower; inconclusive = between -30% and -50%; inactive = -30% or higher; also: value at the top dose of about 77 µM
#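 Enzyme plus substrate dispensed, test compounds pinned in, then ATP (5 microM final) added. After 60 min at RT, ADP-Glo reagent 1 for 45 min and reagent 2 for 30 min preceded luminescence imaging.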
# CtBP-E1A blk = inhibitors of CtBP/E1A interaction; AlphaScreen GST-E1A/His-CtBP binding, 1536-well; hits give low values; activity change, % (test concentration not listed); 340,000 tested, 0.49% active
#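 AlphaScreen with 125 nM GST-E1A and 125 nM His-CtBP (5X stocks) in Tris pH 8.0, 300 mM NaCl, BSA, Tween 20, TCEP. Compounds preincubated 2 h at 37 deg C, then glutathione donor/nickel acceptor beads added for 1 h at 37 deg C in dark.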
# Akt phos inh = Akt phosphorylation inhibition | activity change, % for hits at 50 µM | Neuro2A IGF-stimulated pAkt S473 HTRF, 20 min; hits give low values | 360,000 tested, 0.32% active; in the data active = activity change below about -80%; inconclusive = mostly about -51% to -80%
#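 Single-point screen (50 µM final compound) in Neuro2A cells stimulated 20 min with 6 nM IGF at 37 deg C. After lysis, Ser473-phosphorylated Akt read by HTRF (ex 330 nm, em 615/665 nm) as the 665/615 ratio.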
# * hit, by the source's call; i = inactive; u = inconclusive; x = not tested or not shown; ! = not confirmed by another sample. Rule as the data show it, unless noted: active = activity change below about -65%; inconclusive = mostly about -30% to -63%; inactive = weaker than that. Unless noted, % is scaled to controls: 0 for no effect and ±100 for the full control effect.
SMILES,Six1-Eya2 inh,PI4K2A inh,PI5P4Ka inh,CtBP-E1A blk,Akt phos inh
O=C1CCN(CCc2ccccc2)CCN1[C@H](CSc1ccccc1)c1ccccc1,-22.7,-63.2*,-2.4,-6.9,i
Nc1cc2nc[nH]c2cc1N,u,-1.6,-26.8,u,i
CC(NC(=O)CN1c2cccc3cccc(c23)S1(=O)=O)c1ccccc1 (stereo unspecified),12.3,-3.0,-28.3,-19.3,i
CCCN(C(=O)c1cc2c(=O)oc3ccc(C)cc3c2s1)c1ccc(OCC)cc1,x,-1.1,x,x,x
O=C(Nc1ccc(N2CCN(C(=O)c3ccccc3F)CC2)cc1)c1ncn[nH]1,-71.7*,-4.8,-0.6,u,i
CCOC(=O)c1cc2c(C(F)(F)F)cc(-c3cccnc3)nc2o1,-12.1,6.5,-0.5,8.3,-112.2%*
COc1ccc(OC)c2c1C(=O)C(Cl)=C(Cl)C2=O,-5.2,-5.4,-101.8*,0.9,i
Cc1cccc(NC(=O)Oc2ccc(Cl)c3cccnc23)c1,-91.9*,-22.5,2.8,u,i
COc1ccc(N2CCN(C(=O)CN(CCc3ccccc3)S(C)(=O)=O)CC2)cc1,-7.2,-0.9,x,10.3,i
COC(=O)C1CCN(C(=O)N2CCOCC2)CC1,2.9,-4.5,x,8.6,i
Cc1ccc(CNC(=O)CSc2ccsc2[N+](=O)[O-])cc1,2.1,3.3,-9.3,-24.1,i
CC(NC(=O)Cn1ncc(Cl)c(Cl)c1=O)C12CC3CC(CC(C3)C1)C2 (stereo unspecified),2.4,3.9,-64.1*,21.8,i
CCCCn1nnnc1SCC(=O)NNC(=O)c1ccco1,17.4,0.0,1.4,-3.1,i
Nc1c(C=C2C=CC(=O)C=C2)c(=O)nc2sc(CC(=O)N3CCCCC3)nn12,-10.3,-0.1,u,-13.3,i
Cc1ccc(-c2c3c([nH]c(=S)c2C#N)CCCC3)o1,-20.4,-8.3,x,-23.3,i
CCC(NC(=O)NCc1ccccc1)(C(F)(F)F)C(F)(F)F,2.7,2.5,3.1,4.7,i
Cc1cc(C)cc(NC(=O)CSc2nc3[nH]ncc3c(=O)[nH]2)c1,12.9,-7.9,-4.3,6.7,i
CCc1ccccc1NC(=O)CSc1nc2n[nH]c(C)c2c(=N)n1-c1ccc(OC)cc1,-74.2*,4.8,6.8,-65.2*,i
C=CCNc1oc(Cc2cccc3ccccc23)nc1C#N,-3.5,-5.0,-7.2,5.5,i
COCc1cc(=O)[nH]c(Nc2nc3ccccc3o2)n1,-73.8*,-6.9,-3.6,-84.9*,i
Cc1ccc(C)c(S(=O)(=O)N2CCN(Cc3ccc(O)c4ncccc34)CC2)c1,-78.5*,-23.6,-2.7,-85.8*,i
CS(=O)(=O)c1ccc(N)c(SSc2cc(S(C)(=O)=O)ccc2N)c1,-9.7,-14.8,-80.5*,-9.0,i
COc1cc(NC(=O)c2cccs2)c(OC)cc1NC(=O)CCC(=O)Nc1ccc2ncccc2c1,-69.0*,-0.3,-5.9,x,i
O=C1NN(c2ccccc2)C(=O)/C1=C/c1ccc(-c2ccc(C(=O)O)cc2)o1,-9.1,0.3,u,-0.1,i
CC(=NNC(=S)N1CC2CCC(CC2)C1)c1ccccn1,-14.5,-4.0,1.2,-14.0,i
SMILES,Six1-Eya2 inh,PI4K2A inh,PI5P4Ka inh,CtBP-E1A blk,Akt phos inh
Brc1cc2c(cc1C1Nc3ccccc3C3C=CCC31)OCO2 (stereo unspecified),-14.7,-2.2,18.5,2.3,i
CCCC(=O)NC(c1cccs1)c1cc(Cl)c2cccnc2c1O (stereo unspecified),u,4.3,-19.2,-70.5*,i
CCc1c(C)sc(NC(=O)CC#N)c1C#N,u,-17.6,x,-67.0*,x
CC(C)(C)NC(=O)CC1C[C@H](C(=O)N2CCCCC2)[C@@]2(C)c3[nH]c4ccccc4c3CCN2C1=O (stereo partly specified),1.8,-58.9*,-0.4,-21.7,i
CC(=NNC(=S)N1CC2CCC(CC2)C1)c1cnccn1,-92.1*,-0.1,1.8,-93.9*,i
COc1ccc(N)c2c1C(=O)c1ccccc1C2=O,-11.0,-9.9,0.7,u,i
CN(C)c1nc2c(c(=O)[nH]c(=O)n2C)n1Cc1ccccc1Br,0.9,4.5,x,-0.3,i
O=C(CNc1cccc2ccccc12)N/N=C/c1ccc(OC(=O)/C=C/c2ccco2)cc1,u,2.9,-2.5,-79.3*,i
CCC(C)C(=O)Nc1c2c(nc3c1CCC3)CCCC2 (stereo unspecified),14.5,-11.6,1.2,-2.7,-101.0%*
COc1ccc(/C=C2/SC(=S)NC2=O)cc1OCc1ccccc1,-18.0,-1.8,-74.9*,-1.1,i
N#Cc1cnn2cc(-c3ncc(C(F)(F)F)cc3Cl)cnc12,4.2,2.5,x,-2.3,i
CCC(=O)Nc1nc(C)c(-c2csc(Nc3cccc(C(=O)O)c3)n2)s1,-28.0,-6.2,-23.3,-2.2,i
Cc1ccc(NC(=O)CCn2cnc3onc(-c4ccc(F)cc4)c3c2=O)c(Br)c1,x,5.2,x,x,x
O=C1NN=C(c2ccc(Cl)cc2)CC1c1cccc(Br)c1 (stereo unspecified),-2.2,2.7,0.7,-3.3,i
CN(C1=C(N2CCCCC2)C(=O)c2ccccc2C1=O)c1ccccc1,-83.3*,-12.7,x,-1.5,i
O=C(O)CCCCCNC(=O)/C(=C\c1ccco1)NC(=O)c1ccco1,-1.0,-7.3,-0.3,x,i
Cn1c(NN)nc2c1c(=O)n(Cc1ccccc1)c(=O)n2C,-6.7,-10.5,-58.3*,-0.3,i
O=C(CN1C(=O)c2cccc3cccc1c23)N1CCN(c2ccccc2)CC1,-2.5,1.0,0.5,0.4,i
CCc1ccccc1NC(=O)CSc1nc2n[nH]c(C)c2c(=N)n1-c1cccc(C)c1,x,-1.9,x,x,x
CCCCCCCCCCCCCCCCCCNc1ccn(C2OC(COP(=O)(O)OCC3OC(n4cc(F)c(=O)[nH]c4=O)CC3O)C(O)C2O)c(=O)n1 (stereo unspecified),u,-13.1,-69.4*,3.3,i
CSC1=NSC2=NC(=O)/C(=C\c3coc4ccccc4c3=O)C(=N)N12,-27.8,1.6,-56.6*,-2.0,i
O=S1(=O)CCC(NS(=O)(=O)/C=C/c2ccccc2)C1 (stereo unspecified),27.0,7.8,x,57.3,-113.7%*
COc1ccc(CN(C)C(=O)CCN=C2NS(=O)(=O)c3ccccc32)c(OC)c1,-0.6,3.5,-3.4,0.4,i
CCn1c2ccc(C)cc2c2nc3cc(C(=O)O)ccc3nc21,-69.0*,2.2,-16.0,-65.5*,i
O=C(Cn1sc2ccccc2c1=O)Nc1ccccc1,11.6,u,-81.7*,-25.3,i
Cc1nc(-c2ccc(F)cc2)sc1CCNC(=O)c1cccs1,x,-4.4,x,x,x
CC1=NN(c2ccc(C)cc2)C(=O)/C1=C/c1ccc(-c2cc([N+](=O)[O-])ccc2O)o1,-2.3,-27.8,-94.1*,x,i
